Assay outcomes as filed in PubChem BioAssay.
HttQ103 aggreg = qHTS Multiplex Assay to Identify Dual Action Probes in a Cell Model of Huntington: Aggregate Formation (GFP); PC12 HttQ103-GFP aggregates, Acumen cytometry, 40 h; Potency, µM (top dose mostly 46.1 µM), usual class: inhibitors; 1.1% of 220,000 active; AID 1688, 2009; further: nearly all actives have a fitted effect of over 60% in size
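Read-out: GFP aggregate count by laser scanning cytometer (488 nm excitation, 500-530 nm emission, 1–25 µm objects >6 SD above background). Cells: PC12, inducible HTTex1-Q103-GFP, 100 nM tebufenozide; compounds titrated.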
HTT cytoprotect = qHTS Multiplex Assay to Identify Dual Action Probes in a Cell Model of Huntington: Cytoprotection (ATP). Potency, µM (top dose mostly 56.4 µM), actives largely listed as activators. PC12 HTT-Q103 induced, cytoprotection, ATP luminescence, 40 h. 0.14% of 230,000 active. AID 1471, 2008; further: nearly all actives have a fitted effect of over 45% in size
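Huntington model: PC12 line, ecdysone-inducible HTTQ103 exon1–GFP, tebufenozide 100 nM. Test articles in a dose series. Endpoint luminescence from cellular ATP.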
TexasRed fluor = Total Fluorescence Counterscreen for Inhibitors of the Interaction of Thyroid Hormone Receptor and Steroid Receptor Coregulator 2 | TRb/SRC2 Texas Red total fluorescence interference | Potency, µM (top dose mostly 106 µM) | 0.29% of 280,000 active; active means well fitted curve in either direction with a large enough effect; inconclusive means small, poorly fitted or top-dose-only effect
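Human TRb ligand-binding domain at 0.6 uM with 20 nM Texas Red SRC2 peptide in Tris buffer containing 1 uM T3 and 5% DMSO, incubated with compound 5 h at ambient temperature. Total fluorescence (555/632 nm) calculated as parallel + 2 × perpendicular.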
FBPA coupling cs = qHTS Assay for Inhibitors of Fructose-1,6-bisphosphate Aldolase from Giardia Lamblia: Coupling assay counterscreen | activity change, negative = inhibition, % at 58.2 µM, hits read low | coupling enzyme system counterscreen, AmpLite Red fluorescence | 0.67% of 290,000 active; in the data active means activity change below about -30%
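Final compound at 57.5 uM, incubated 10 min at RT with coupling enzyme reagent (glyceraldehyde-3-phosphate), then 20 min with substrate and AmpLite Red detection. Fluorescence read at 525/598 nm; tests interference with the coupling assay, not aldolase inhibition.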
TRb SRC2 PPI = qHTS for Inhibitors of the Interaction of Thyroid Hormone Receptor and Steroid Receptor Coregulator 2 | Potency, µM (titrated, usually from 106 µM), most hits filed as inhibitors | TRbeta-SRC2 peptide binding, fluorescence polarization; receptor liganded with 1 µM T3 | Thyroid hormone receptor beta (Homo sapiens), P10828 | 0.065% of 280,000 active; further: nearly all actives have a fitted effect of over 50% in size
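A fluorescence polarization screen tested compounds at multiple concentrations against complex formation between 0.6 uM TRb ligand-binding domain and 20 nM Texas Red SRC2 peptide, with 1 uM T3 present; readout after 5 hr.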
JMJD2E inh = qHTS Assay for Inhibitors of Human Jumonji Domain Containing 2E (JMJD2E); JMJD2E catalytic domain, FDH-coupled NADH fluorescence (FDH is formaldehyde dehydrogenase); Potency, µM (doses to about 57.1 µM), actives largely listed as inhibitors; 1.6% of 230,000 active; active means well fitted inhibition curve with a large enough effect, not every such curve was filed as active; inconclusive means small, poorly fitted or top-dose-only effect, or another doubt; inactive means no such curve, though single readings can be large or run the other way; further: nearly all actives have a fitted effect of over 50% in size
Target sequence (B2RXH2 1-337 limits assumed): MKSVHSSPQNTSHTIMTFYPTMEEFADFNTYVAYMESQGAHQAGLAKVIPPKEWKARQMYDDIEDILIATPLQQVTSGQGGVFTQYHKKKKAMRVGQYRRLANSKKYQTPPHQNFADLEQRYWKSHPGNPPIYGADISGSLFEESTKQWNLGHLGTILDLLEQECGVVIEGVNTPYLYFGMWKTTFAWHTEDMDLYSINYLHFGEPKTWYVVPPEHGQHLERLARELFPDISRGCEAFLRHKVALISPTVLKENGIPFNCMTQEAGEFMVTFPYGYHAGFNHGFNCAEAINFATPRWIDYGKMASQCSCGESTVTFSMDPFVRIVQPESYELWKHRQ
Numbers stand for hits; [ ] = remark or other dose. In the library only some 2% were active in any assay of this set; here they are far more common. Unless noted, the call rests on the fitted dose curve; in most records, active means well fitted curve in the direction sought with a large enough effect; inconclusive means small, poorly fitted or top-dose-only effect, or another doubt; inactive means no such curve, though single readings can be large; an effect the other way counts as inactive or inconclusive.

Screening COCc1[nH]c(=S)c(C#N)cc1C(=O)OC returned HttQ103 aggreg inactive[9.22 µM], HTT cytoprotect inactive[10 µM], TexasRed fluor inactive, FBPA coupling cs inactive, TRb SRC2 PPI inactive and JMJD2E inh 25µM.
For COc1ccc(OCCn2c(NC(=O)c3ccc(OC)cc3)nc3ccccc32)cc1 the results were TexasRed fluor inactive and TRb SRC2 PPI inactive.
Screening COC(=O)c1nn(-c2ccc(OC)cc2)c(=O)cc1O returned HttQ103 aggreg inactive, HTT cytoprotect inactive[10 µM], TexasRed fluor inactive, FBPA coupling cs inactive, TRb SRC2 PPI inactive and JMJD2E inh inactive.
For C=C(C)C(=O)OCCCCCCCCCCCC the results were TexasRed fluor inactive and TRb SRC2 PPI inactive.
`CCS(=O)(=O)c1ccc(-c2csc(-c3ccccc3)n2)c(Cl)c1Cl` gave HttQ103 aggreg 11.2µM, HTT cytoprotect inactive[10 µM], TexasRed fluor inactive, FBPA coupling cs inactive, TRb SRC2 PPI inactive and JMJD2E inh inconclusive.
`O=C(NCCc1ccc(Cl)cc1)C(=O)NCC(c1cccs1)S(=O)(=O)c1ccccc1` (centres undefined) gave TexasRed fluor inactive and TRb SRC2 PPI inactive.
`COc1ccc2nc(-c3ccccc3)[nH]c2c1` gave HttQ103 aggreg inactive, HTT cytoprotect inactive[10 µM], TexasRed fluor inactive, FBPA coupling cs -32, TRb SRC2 PPI inactive and JMJD2E inh inconclusive.
`O=C(O)CN(CCOCCOCCN(CC(=O)O)CC(=O)O)CC(=O)O` gave HttQ103 aggreg inactive, HTT cytoprotect inactive, TexasRed fluor inactive, TRb SRC2 PPI inactive and JMJD2E inh inactive.
For Cc1c(C(=O)O)[nH]c2ccc([N+](=O)[O-])cc12 the results were HttQ103 aggreg inactive, TexasRed fluor inactive, FBPA coupling cs inactive, TRb SRC2 PPI inactive and JMJD2E inh inactive.
For CO[C@H]1COC(=O)CCC[C@H](C)[C@@H](OC)COC(=O)C/C=C\[C@@H]1C the results were HTT cytoprotect inactive[10 µM], TexasRed fluor inactive[11.2 µM], FBPA coupling cs inactive and TRb SRC2 PPI inactive[11.2 µM].
Screening COc1cc(/C=C/c2sc3ccccc3[n+]2CCCS(=O)(=O)[O-])ccc1O returned HttQ103 aggreg inconclusive, HTT cytoprotect inactive, TexasRed fluor inactive, FBPA coupling cs -34, TRb SRC2 PPI inactive and JMJD2E inh inactive.
Cc1ccc(-c2nc3ccc([N+](=O)[O-])cc3[nH]2)cc1 was read as HttQ103 aggreg 10µM, HTT cytoprotect inactive[10 µM], TexasRed fluor inactive, FBPA coupling cs -31, TRb SRC2 PPI inactive and JMJD2E inh inactive.
For Cc1c(NC(=S)N/N=C\c2ccccc2O)c(=O)n(-c2ccccc2)n1C the results were HttQ103 aggreg inconclusive, HTT cytoprotect inactive[10 µM], TexasRed fluor inactive, FBPA coupling cs inactive, TRb SRC2 PPI inactive and JMJD2E inh inconclusive.
`O=C1CCCc2c1cc(C(=O)NC1CCSC1=O)c(=O)n2-c1ccccc1` (centres undefined) gave HttQ103 aggreg inactive[9.22 µM], HTT cytoprotect inactive, TexasRed fluor inactive, FBPA coupling cs -38, TRb SRC2 PPI inactive and JMJD2E inh inconclusive.
COc1cc2c(Nc3ccc(Br)cc3F)ncnc2cc1OCC1CCN(C)CC1 was read as HttQ103 aggreg 13µM and HTT cytoprotect inactive.
`CCOC(=O)Cc1csc(NC(=O)NC2(C(F)(F)F)Oc3cc(Cl)c(Cl)cc3O2)n1` gave HttQ103 aggreg inactive[9.22 µM], HTT cytoprotect inactive, TexasRed fluor inactive, FBPA coupling cs inactive, TRb SRC2 PPI inactive and JMJD2E inh 28µM.
For NC(=O)c1sc2nc(N3CCOCC3)c3c(c2c1N)CCCC3 the results were HttQ103 aggreg inactive[9.22 µM], HTT cytoprotect inactive, TexasRed fluor inactive, FBPA coupling cs inactive, TRb SRC2 PPI inactive and JMJD2E inh inconclusive.
Screening Cc1ccc(CN(C(=O)c2ccc(OCC(C)C)cc2)c2ccccn2)o1 returned TexasRed fluor inconclusive and TRb SRC2 PPI inactive.
For Cc1ccc(-c2nnc(Nc3ccc(O)cc3)c3ccccc23)cc1S(=O)(=O)N1CCN(C)CC1 the results were TexasRed fluor inactive and TRb SRC2 PPI inactive.
`O=C(COc1ccc(F)cc1)NCC(c1ccc(Cl)cc1)N1CCCCC1` (centres undefined) gave TexasRed fluor 39.8µM[quencher] and TRb SRC2 PPI inactive.
O=C(Nc1ccc(-c2nc3cccnc3s2)cc1)c1ccco1 was read as HttQ103 aggreg inconclusive, HTT cytoprotect inactive[10 µM], TexasRed fluor inactive, FBPA coupling cs inactive, TRb SRC2 PPI inactive and JMJD2E inh inconclusive.
`CCc1cccc(CC)c1NC(=S)NCCc1c(C)[nH]c2ccc(C)cc12` gave HttQ103 aggreg 6.3µM, TexasRed fluor inactive, FBPA coupling cs inactive, TRb SRC2 PPI inactive and JMJD2E inh inactive.
`COc1ccc(N(C(=O)CSCC(=O)Nc2cc(C)on2)C(C(=O)NC2CCCCC2)c2ccc(O)c(O)c2)cc1` (centres undefined) gave HttQ103 aggreg inactive, HTT cytoprotect inactive[10 µM], TexasRed fluor inactive, FBPA coupling cs inactive, TRb SRC2 PPI inactive and JMJD2E inh 11.2µM.
Screening Cc1cccc(C(=O)NCCc2nc3ccccc3n2Cc2ccc(Cl)cc2)c1 returned TexasRed fluor inactive and TRb SRC2 PPI inactive.
O=C(NCc1ccncc1)c1ccc(Br)cc1 was read as HttQ103 aggreg inactive, HTT cytoprotect inactive[10 µM], TexasRed fluor inactive, FBPA coupling cs inactive, TRb SRC2 PPI inactive and JMJD2E inh inactive.
`CN(C)C(=O)NC1CCCCCCC1` gave TexasRed fluor inactive, FBPA coupling cs inactive and TRb SRC2 PPI inactive.
For Cc1c(C(=O)N/N=C/C(C)C)[nH]c2ccc([N+](=O)[O-])cc12 the results were HttQ103 aggreg 7.1µM, HTT cytoprotect inactive[1.9 µM], TexasRed fluor inactive, FBPA coupling cs inactive, TRb SRC2 PPI inactive and JMJD2E inh inactive.
`Cc1nc2sc(C(N)=O)c(N)c2c2c1CCCC2` gave HttQ103 aggreg 1.8µM, HTT cytoprotect inactive[10 µM], TexasRed fluor inactive, FBPA coupling cs inactive, TRb SRC2 PPI inactive and JMJD2E inh inconclusive.
